The panel holds about 83,000 compounds, 20% with a hit somewhere; the sample as a whole holds those more often.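 Each cell line was grown in a 96-well plate and treated with one concentration of compound for 48 hours. Values below 10 were considered active.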 Unmarked numbers belong to inactive results. Activity calls are given as the source filed them.
Experiments:
Test in all cases: NCI-60 one-dose screen, 48 h (100 = growth as untreated, 0 = no growth, -100 = all killed)
SK-MEL-2 melanoma = conditions: 10 µM unless noted
SN12C renal = conditions: 10 µM unless noted
UO-31 renal = conditions: 10 µM unless noted
ACHN renal = conditions: 10 µM unless noted
CAKI-1 renal = conditions: 10 µM unless noted
A498 renal = conditions: 10 µM unless noted
MOLT-4 leukemia = conditions: 10 µM unless noted
RPMI-8226 leukemia = conditions: 10 µM unless noted
OVCAR-8 ovarian = conditions: 10 µM unless noted
OVCAR-5 ovarian = conditions: 10 µM unless noted
OVCAR-4 ovarian = conditions: 10 µM unless noted
SK-OV-3 ovarian = conditions: 10 µM unless noted
IGROV1 ovarian = conditions: 10 µM unless noted
OVCAR-3 ovarian = conditions: 10 µM unless noted
HS 578T breast = conditions: 10 µM unless noted
NCI/ADR-RES ovarian = conditions: 10 µM unless noted
EKVX NSCLC = conditions: 10 µM
TK-10 renal = conditions: 10 µM unless noted
CCRF-CEM leukemia = conditions: 10 µM
SR leukemia = conditions: 10 µM unless noted

Structure (SMILES)	growth (SK-MEL-2 melanoma)	growth (SN12C renal)	growth (UO-31 renal)	growth (ACHN renal)	growth (CAKI-1 renal)	growth (A498 renal)	growth (MOLT-4 leukemia)	growth (RPMI-8226 leukemia)	growth (OVCAR-8 ovarian)	growth (OVCAR-5 ovarian)	growth (OVCAR-4 ovarian)	growth (SK-OV-3 ovarian)	growth (IGROV1 ovarian)	growth (OVCAR-3 ovarian)	growth (HS 578T breast)	growth (NCI/ADR-RES ovarian)	growth (EKVX NSCLC)	growth (TK-10 renal)	growth (CCRF-CEM leukemia)	growth (SR leukemia)
CCC(C)(CC)c1ccc(O)c(C)c1	82.2%	102%	102%	106%	109%	100%	106%	98.8%	109%	109%	109%	93.4%	106%	116%	101%	102%				
C/C=C/C/C=C/[C@H](C)C[C@H](O)[C@@H]1C[C@@H]2O[C@H]2/C=C/[C@@H]2OC(C)(C)O[C@H]2/C=C/C[C@H](C)CC(=O)O1		38.2%	5.37% (active)	38.4%	19.2%	96.5%	34.6%	-5.18% (active)	15.8%	68.5%	23.3%	88.5%	25.2%	21.5%	-18.8% (active)	7.52% (active)	67.2%	18.8%	24.7%	18.8%
COc1cccc(NC(=O)NCCNc2nccc(-c3c(-c4ccc(F)cc4)nc4sccn34)n2)c1		72.8%	52.4%	44.9%	93.4%	77.1%	77.8%	82.2%	65.5%	87%	96%	77.9%	60.5%	90.4%	110%	91.2%	98.6%	76.2%	67.5%	88.3%
OCCN1CCN(CC/C=C2/c3ccccc3Sc3ccc(C(F)(F)F)cc32)CC1	79.8%	72.6%	40.1%	79%	74.9%	79.2%	41.3%		88.5%	82.4%	66.5%	73.1%	55.8%	80%	67.7%	76.1%				
COc1cc(-c2nn(-c3ccc(NC(=O)c4ccc(Cl)c(Cl)c4)cc3)cc2-c2ccncc2)ccc1Cl		79.4%	36.3%	74.1%	44.4%	81.4%	28.7%	4.1% (active)	31.4%	81.8%	57%	94.4%	96.3%	68.4%	-23.7% (active)	72.5%	73%	17.2%	67.6%	11.3%
CC(C)CCCCCOC(=O)c1ccccc1SSc1ccccc1C(=O)OCCCCCC(C)C		105%	70.5%	103%	97.3%	100%	72.1%	88.8%	104%	106%	109%	108%	116%	111%	104%	107%	103%	136%	70.9%	86.9%
CCOc1ccc(Br)cc1/C=C(\C#N)c1ccc([N+](=O)[O-])cc1	88.6%	85.3%	81.5%	68%	77.7%	80.2%	82.7%	84.7%	70%	94.6%	45.2%	44.4%	71.4%	65.8%	7.59% (active)	85.2%				
COc1ccc2cn3c4ccc(O)cc4[nH]c(=O)c3c2c1		51.7%	23.6%	28.3%	16.9%	24.5%	15.2%	13.2%	12.7%	21%	-2.67% (active)	-1.15% (active)		-7.15% (active)	-22.4% (active)	-39% (active)	39%	-2.48% (active)	29.2%	16.1%

From PubChem BioAssay (NCI)
